Each structure is given as a SMILES string. “And” between values parts separate entries of the source, which are not always exact repeats. Identical values can stand only once. About 2,200 (0.55%) of roughly 400,000 compounds were called active. Inconclusive results (about 1%) are left out. Calls follow the shape of the dose curve; as a rule, active = well fitted inhibition curve with a large enough effect; inconclusive = small, poorly fitted or top-dose-only effect, or another doubt; inactive = no such curve, though single readings can be large or run the other way. The full list was thinned out, with actives kept by preference. More than one record can exist for a structure, and the calls need not agree.
% is scaled to controls: 0 for no effect and ±100 for the full control effect; potency is read from the fitted curve at half-maximal effect.

Sequence of DNA polymerase kappa (Homo sapiens) (Q9UBT6 whole entry, looked up): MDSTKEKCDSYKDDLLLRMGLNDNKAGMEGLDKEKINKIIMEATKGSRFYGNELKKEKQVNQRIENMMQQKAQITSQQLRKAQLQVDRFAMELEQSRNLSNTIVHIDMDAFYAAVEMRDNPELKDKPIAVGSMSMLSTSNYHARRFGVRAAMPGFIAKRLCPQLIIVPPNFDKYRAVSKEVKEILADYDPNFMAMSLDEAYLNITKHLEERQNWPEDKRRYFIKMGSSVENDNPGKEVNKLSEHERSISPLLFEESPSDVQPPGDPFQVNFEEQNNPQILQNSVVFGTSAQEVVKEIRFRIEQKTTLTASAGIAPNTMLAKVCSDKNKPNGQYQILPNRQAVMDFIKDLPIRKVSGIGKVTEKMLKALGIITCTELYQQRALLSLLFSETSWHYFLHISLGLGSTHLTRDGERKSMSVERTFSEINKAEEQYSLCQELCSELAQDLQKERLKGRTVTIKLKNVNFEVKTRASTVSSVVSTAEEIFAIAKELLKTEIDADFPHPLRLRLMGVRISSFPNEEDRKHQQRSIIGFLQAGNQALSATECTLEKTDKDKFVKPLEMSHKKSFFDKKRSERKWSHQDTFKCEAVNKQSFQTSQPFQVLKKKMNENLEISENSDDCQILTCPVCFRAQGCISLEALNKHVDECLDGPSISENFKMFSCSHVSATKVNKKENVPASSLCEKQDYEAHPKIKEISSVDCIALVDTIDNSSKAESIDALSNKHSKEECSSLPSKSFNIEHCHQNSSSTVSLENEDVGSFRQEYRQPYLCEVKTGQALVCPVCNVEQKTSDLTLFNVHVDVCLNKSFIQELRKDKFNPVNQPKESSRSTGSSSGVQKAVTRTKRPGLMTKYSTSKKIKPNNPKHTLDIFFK

This test has as its target DNA polymerase kappa (Homo sapiens) (UniProt Q9UBT6). Description: qHTS for Inhibitors of Polymerase Kappa. The note with it: purified Pol kappa, fluorescent DNA synthesis assay, 10 min; series mostly up to 60.1 µM; activity, negative = inhibition: at the top concentration. On the procedure:
The processing and repair of DNA interstrand crosslinks (ICL) in eukaryotic cells are extremely complex, potentially involving multiple DNA repair and damage tolerance pathways, including homologous recombination, nucleotide excision repair, translesion synthesis (TLS), and cell cycle checkpoints.
To that end, in a collaboration between the Oregon Health & Science University and the NIH Chemical Genomics Center a 1536-well high-throughput screen was developed. This fluorescent screen was assayed against the NIH Molecular Libraries Small Molecule Repository (MLSMR) to discover inhibitors of Pol Kappa.
NIH Chemical Genomics Center [NCGC]
NIH Molecular Libraries Probe Centers Network [MLPCN]
Assay Submitter (PI): Stephen Lloyd, Oregon Health & Science University
Three microliters of reagents (buffer in column 3 and 4 as negative control and 10 nM Pol kappa in columns 1, 2, and 5-48) were dispensed into a 1536-well black solid-bottom plate. Compounds (23 nL) were transferred via Kalypsys pin tool equipped with 1536-pin array. The plates were then incubated for 15 min at room temperature, and 1 uL substrate (50 nM final concentration) were then added to start the reaction and kinetically read twice at 0 min and 10 min on the Viewlux reader
In general terms: Quantitative high-throughput screening tests each substance at several concentrations.
As to `CO[C@H]1[C@@H](O)[C@@H](C)O[C@H](O[C@H]2[C@H](Oc3cccc4c(O)c5c(=O)oc6ccc(C)c7c(=O)oc(c34)c5c67)O[C@H](C)[C@H](O)[C@@H]2O)[C@@H]1O`, the Potency was 35.5 µM (active).
Still for that read-out and setting: with `NCCCCC(N)C(=O)O` (centres undefined) the entry was “inactive”.
On to `CCN(CC)c1nc(C)cc(OP(=S)(OC)OC)n1`, for which the “activity, negative = inhibition” value was 14.8% (inactive).
Same read-out and setting: with `CC(=O)OC1C2CCC3C1(CC(O)[C@@]1(O)[C@@H](CC(O)C1(C)C)[C@]3(C)O)C[C@@]2(C)O` (some centres undefined) the figure was 0.942% (inactive).
The same measure, in the same setting: in the case of `O=C(Nc1cccc(F)c1)N1CC[C@@]2(CCCN(C(=O)Oc3ccccc3)C2)C1` it was -3.75% (inactive); in that of `C[C@H]1C/C=C/[C@@H]2[C@@H]3O[C@]3(C)[C@@H](C)[C@H]3[C@H](Cc4ccccc4)NC(=O)[C@]32OC(=O)O/C=C/[C@](C)(O)C1=O`, -10.2% [at 12 µM] (inactive).
Still for that read-out and setting: with `O=C(N/N=C/c1ccc([N+](=O)[O-])o1)c1cc([N+](=O)[O-])cc([N+](=O)[O-])c1O` the figure was -2.87% [at 19.4 µM] (inactive); with `CCN1C[C@]2(C)CC[C@H](O)[C@@]34[C@@H]5CC6[C@@H](OC)C[C@@](O)([C@@H]5[C@@H]6O)[C@H](C[C@@H]23)[C@H]14`, -3.02% [at 12 µM] (inactive); with `CCCN(C/C=C/I)C1CCc2ccc(O)cc2C1` (centres undefined), -4.88% [at 19.4 µM] (inactive).
For the molecule `Cc1c(C(=O)O)cccc1-n1c(C)cc(/C=C2\C(=O)NC(=O)N(c3ccc4c(c3)OCO4)C2=O)c1C`, the Potency is 44.7 µM (active).
For the molecule `N[C@H](C(=O)O)c1cc(=O)[nH]o1`, the “activity, negative = inhibition” value was -6.61% [at 19.4 µM] (inactive).
On the same count and under the same terms, in the case of `CN(C)C[C@H]1CCCC[C@]1(O)c1cccc(O)c1` it was 15.6% (inactive); in that of `C[C@]12O[C@H](C[C@@]1(O)C(=O)O)n1c3ccccc3c3c4c(c5c6ccccc6n2c5c31)CNC4=O`, -9.21% (inactive); in that of `NC[C@H](O)c1ccc(O)cc1`, -4.18% [at 12 µM] (inactive).
Consider `O=C1NC(=O)N(c2ccccc2)C(=O)/C1=C/c1ccc([N+](=O)[O-])s1`, for which the Potency is 31.6 µM (active).
With `O=C1CCc2cccc3c2N1CC3`, the “activity, negative = inhibition” value is -11.9% [at 12 µM] (inactive).
On the same count and under the same terms, in the case of `CC(C)(c1ccc(OC[C@@H]2CO2)cc1)c1ccc(OC[C@H]2CO2)cc1` it was -11.1% [at 19.4 µM] (inactive).
Consider `C=CCSSCC=C`, for which the “activity, negative = inhibition” value was -7.05% (inactive).
On the same count and under the same terms, with `CN(C)[C@@H]1C(=O)C(C(N)=O)=C(O)[C@@]2(O)C(=O)C3=C(O)c4c(O)cccc4[C@@](C)(O)C3CC12` (some centres undefined) the figure was -10.9% (inactive).
Same read-out and setting: in the case of `CN(C)C1C(=O)C(C(N)=O)=C(O)[C@@]2(O)C(=O)C3=C(O)c4c(O)cccc4[C@@](C)(O)C3C[C@@H]12` (some centres undefined) it was -12% [at 19.4 µM] (inactive).
`C[C@@H]1C[C@H]2CC[C@H](O2)[C@H](C)C(=O)O[C@@H](C)C[C@@H]2CC[C@@H](O2)[C@@H](C)C(=O)O[C@H](C)C[C@H]2CC[C@H](O2)[C@H](C)C(=O)O[C@@H](C)C[C@@H]2CC[C@@H](O2)[C@@H](C)C(=O)O1`: the “activity, negative = inhibition” value was 6.33% (inactive).
The same measure, in the same setting: with `C[C@]12CC[C@@H]3c4ccc(O)cc4C[C@@H](CCCCCCCCCS(=O)CCCC(F)(F)C(F)(F)F)C3[C@@H]1CC[C@@H]2O` (some centres undefined) the figure was -16.9% (inactive); with `Nc1ccc(-c2ccc(N)c(N)c2)cc1N`, 11.1% (inactive); with `COC1CC(OC2CC[C@@]3(C=O)C4CC[C@]5(C)C(C6=CC(=O)OC6)CC[C@@]5(O)C4CC[C@]3(O)C2)OC(C)C1O` (some centres undefined), -7.19% (inactive).
The same measure, in the same setting: in the case of `CO[C@@H]1C[C@@H](C[C@H]2CC[C@H](C)[C@@H]([C@@H](C)C(=O)O)O2)O[C@]2(O[C@](C)([C@H]3CC[C@@](C)(C4OC([C@H]5O[C@@](O)(CO)[C@H](C)C[C@@H]5C)C[C@@H]4C)O3)C[C@H]2C)[C@@H]1C` (some centres undefined) it was 0.283% [at 19.4 µM] (inactive).
Turning to `Cc1cccc2c3c(ccc12)C1=C(C(=O)C3=O)C(C)CO1` (centres undefined), the Potency was 20 µM (active).
On to `CC[C@@H]1CN2CC[C@@H]1C[C@H]2[C@H](O)c1ccnc2ccc(OC)cc12`, for which the “activity, negative = inhibition” value is -10.2% [at 19.4 µM] (inactive).
As for `CC[C@]1(O)C(=O)OCc2c1cc1n(c2=O)Cc2cc3ccccc3nc2-1`, the “activity, negative = inhibition” value was -8.67% [at 19.4 µM] (inactive).
For `COc1cccc(N2C(=O)NC(=O)/C(=C\c3ccc([N+](=O)[O-])s3)C2=O)c1`, the Potency was 25.1 µM (active).
For the molecule `C/C(=C\C=C/[C@@H](C)C(=O)O)[C@H]1CN[C@H](C(=O)O)[C@@H]1CC(=O)O`, the “activity, negative = inhibition” value is -13.7% [at 19.4 µM] (inactive).
Consider `CCCCCCCCCCCCN=C(N)N`, for which the “activity, negative = inhibition” value was 23.6% (inactive).
With `CN[C@@H]1C[C@H]2O[C@@](C)([C@@H]1OC)n1c3ccccc3c3c4c(c5c6ccccc6n2c5c31)C(=O)NC4`, the Potency result is “inactive”.
For `N#CC(C#N)=Cc1cc(O)c(O)c([N+](=O)[O-])c1`, the Potency is 2.82 µM (active).
On to `COc1ccc(C2Oc3c(I)c(OC)cc(OC)c3CC2O)cc1OC` (centres undefined), for which the “activity, negative = inhibition” value is 1.84% (inactive).
Same read-out and setting: with `CCN1C[C@]2(COC)C(O)C[C@H](OC)[C@@]34C5C[C@]6(O)C(OC)C(O)[C@](OC(C)=O)(C5C6OC(=O)c5ccccc5)C(C(OC)C23)C14` (some centres undefined) the figure was 2.42% (inactive).
On the same count and under the same terms, in the case of `COc1ccc2[nH]cc(CCNCc3ccc(Br)cc3)c2c1` it was 2.66% [at 19.4 µM] (inactive).
For `CC(C)(Cc1c[nH]c2ccc(Cl)cc12)NCCOc1ccccc1OCC1CC1`, the Potency entry was “inactive”.
On to `COc1ccc(N2C(=O)/C(=C/c3ccco3)C(=O)NC2=S)cc1`, for which the Potency was 4.47 µM (active).
Turning to `Fc1ccc(C(OCCN2CCN(C/C=C\c3ccccc3)CC2)c2ccc(F)cc2)cc1`, the “activity, negative = inhibition” value was -16.7% [at 19.4 µM] (inactive).
Take `N#Cc1cc(Br)c(O)c(Br)c1`: the “activity, negative = inhibition” value is 12.6% (inactive).
`N[C@H](Cc1o[nH]c(=O)c1Cl)C(=O)O`: the “activity, negative = inhibition” value was -6.05% [at 19.4 µM] (inactive).
On the same count and under the same terms, with `C[C@@]12CCC3C(CC[C@@H]4CC(O)CC[C@@]34C)C1CCC2O` (some centres undefined) the figure was 2.74% (inactive); with `CC(=O)[O][Sn]([c]1ccccc1)([c]1ccccc1)[c]1ccccc1`, 4.82% (inactive).
The same measure, in the same setting: with `CC1=CC(=O)C2=C(C)C[C@H](O)[C@H]3[C@H](C)C(=O)O[C@@H]3C12` (some centres undefined) the figure was -5.66% [at 19.4 µM] (inactive).
Regarding `O=C1CC(=O)N(Cc2ccccc2)C(=O)N1CCCCCCN1C(=O)CC(=O)N(Cc2ccccc2)C1=O`, the Potency is 22.4 µM (active).
Regarding `C[C@@]12CC[C@H]3[C@@H](CC[C@]4(O)C[C@H](O)CC[C@@]34C=O)[C@]1(O)CC[C@@H]2C1=CC(=O)OC1`, the activity, negative = inhibition was -6.33% [at 12 µM] (inactive).
For the molecule `CN=C(NC#N)NCCSCc1nc[nH]c1C`, the Potency entry is “inactive and 28.2 µM (active)”.
Regarding `COC([CH2][Hg])CNC(=O)c1ccccc1OCC(=O)O` (centres undefined), the “activity, negative = inhibition” value was 4.39% [at 19.4 µM] (inactive).
For `CCCCC/C=C\C/C=C\C/C=C\C/C=C\CCCCCC(=O)NCCO`, the activity, negative = inhibition was 2.79% [at 19.4 µM] (inactive).
On the same count and under the same terms, with `c1ccc(N2CC[C@@]3(CCCNC3)C2)nc1` the figure was 8.04% (inactive); with `CCCCCCCCc1[se]c2ccccc2c1Br`, -2.11% (inactive); with `c1ccc(CN2CC[C@@]3(CCCNC3)C2)cc1`, -4.77% (inactive).
With `c1ccc(CCCCN2CCC(c3ccccc3)CC2)cc1`, the Potency result was “inactive”.
Turning to `C[C@@H]1C[C@@H]2O[C@H]2/C=C\C=C\C(=O)Cc2c(Cl)c(O)cc(O)c2C(=O)O1`, the Potency was 39.8 µM (active).
With `CN1[C@@H]2CC[C@H]1CC(OC(=O)c1cc(Cl)cc(Cl)c1)C2` (some centres undefined), the activity, negative = inhibition was -5.99% [at 19.4 µM] (inactive).
`CC[N+](C)(CC)CCC[n+]1c(-c2ccccc2)c2cc(N)ccc2c2ccc(N)cc21`: the Potency was 6.31 µM (active).
Regarding `CC(C)(O)c1[se]c2ccccc2c1I`, the activity, negative = inhibition is -19.7% [at 107 µM] (inactive).
For the molecule `Cc1cc(/C=C2/C(=O)NC(=O)N(Cc3ccco3)C2=O)c(C)n1-c1ccc(C(=O)O)cc1`, the Potency is 50.1 µM (active).
Take `CN1CCN(C(=O)O[C@@H]2c3nccnc3C(=O)N2c2ccc(Cl)cn2)CC1`: the “activity, negative = inhibition” value was -8.72% [at 19.4 µM] (inactive).
Consider `CC(CCC(=O)O)C1CCC2C3C(O)C[C@@H]4CC(O)CC[C@@]4(C)C3CC[C@@]12C` (some centres undefined), for which the “activity, negative = inhibition” value is -1.37% (inactive).
Same read-out and setting: in the case of `c1ccc2sc(SNC3CCCCC3)nc2c1` it was -5.44% (inactive); in that of `C=CCN1CCC2(C)c3cc(O)ccc3CC1[C@@H]2C` (some centres undefined), 7.6% [at 19.4 µM] (inactive).
Same read-out and setting: with `ClCCN(CCCl)c1ccc(C=Nc2ccc(/C=C/c3ccnc4ccccc34)cc2)cc1` the figure was -11.1% [at 107 µM] (inactive); with `CC(C)(C)c1ccc(CN2C(=O)CN=C(c3ccccc3)c3ccccc32)cc1`, -14.9% [at 107 µM] (inactive).

The record behind these values is PubChem BioAssay AID588579 (National Center for Advancing Translational Sciences (NCATS), 2011).
